Results: PubChem BioAssay
The source made the active and inactive calls. Unless noted, the rule behind the calls is not given here.

Assays:
[1] = anti-His antibody binders, primary screen, artefact control for SMM control protein annotation, biochemical, small-molecule microarray, 635 nm fluorescence (AID 1128); details: anti-His Alexa647 antibody binding, higher = more signal;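 note: score merges feature fluorescence with signal-to-noise for each printed compound spot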
[2] = tested on: Human papillomavirus type 1a E7 protein (residues 1-88); experiment: HPV1a E7 small-molecule binders, primary screen, biochemical, small-molecule microarray, residues 1-88, 635 nm (AID 1129); details: small-molecule microarray binding, fluorescence 635 nm; higher = more signal
[3] = molecular target: Focal adhesion kinase 1 (Homo sapiens) (UniProt Q05397); experiment: small-molecule microarray binders of FAK, primary screen, biochemical, 635/667 nm fluorescence, BSA, DTT (AID 1130); details: PTK2 binding, 635 nm fluorescence, higher = more signal;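 note: composite of spot emission at 667 nm and signal to noise over triplicate slides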
[4] = tested on: Fibrinogen (Alexa647-labelled); experiment: fibrinogen binders on compound microarrays, profiling panel, artefact control for SMM control-protein annotation, biochemical, small-molecule microarray, 635/667 nm fluorescence (AID 1131); details: fibrinogen-A647 binding fluorescence, higher = more signal;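 note: z-score merges 667 nm fluorescence with per-spot signal-to-noise over triplicate slides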
[5] = molecular target: Follistatin (Homo sapiens) (UniProt P19883); experiment: follistatin binders on small-molecule microarrays, primary screen, biochemical, small-molecule microarray, 635/667 nm fluorescence (AID 1132); details: FST binding, 635 nm fluorescence, higher = more signal
[6] = molecular target: Fibroblast growth factor 2 (Homo sapiens) (UniProt P09038); experiment: FGF2 binders on small-molecule microarrays, primary screen, biochemical, small-molecule microarray, 635/667 nm fluorescence (AID 1133); details: small-molecule microarray binding, FGF2, fluorescence 635/667; higher = more signal
[7] = mitochondrial membrane potential change in A549 cells, profiling panel, cell-based, JC-1 fluorescence, basal, 24 h, 100 nL (AID 1138); details: higher = more signal;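 note: A549 lung adenocarcinoma cells under basal conditions with no added stimulus; test concentration not given here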
Lefty1 = Lefty1 binders on small-molecule microarrays, primary screen, biochemical, small-molecule microarray, 635/667 nm fluorescence (AID 1139); details: small-molecule microarray binding, fluorescence 635/667; higher = more signal
[8] = tested on: wheat germ agglutinin (Triticum aestivum), Alexa647-labelled; experiment: wheat germ agglutinin binders on compound microarrays, profiling panel, artefact control for SMM control-protein annotation, biochemical, small-molecule microarray, 635/667 nm fluorescence (AID 1140); details: WGA-A647 binding, 635 nm fluorescence, higher = more signal;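 note: score merges 667 nm feature emission with signal to noise over triplicate slides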
[9] = molecular target: Luciferin 4-monooxygenase (Photinus pyralis) (UniProt P08659); experiment: firefly luciferase enzyme inhibitors, primary screen, biochemical, luminescence, purified enzyme, 2006 set (AID 1141); details: SteadyGlo luminescence, 30 min, higher = more signal, called active from +8 up or from −8 down;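 note: cell-free assay with purified firefly luciferase at 100 ng per well in PBS; test concentration not given here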
[10] = tested on: Wnt5a (protein binding on small-molecule microarray); experiment: Wnt5a binders on small-molecule microarray, primary screen, biophysical, 635/667 nm fluorescence (AID 1142); details: 635 nm fluorescence, higher = more signal;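 note: fluorescence read at 667 nm with signal to noise per printed feature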
[11] = cell viability in Huh7 cells, primary screen, cytotoxicity control for HCV replication inhibitor project, CellTiter-Glo luminescence, basal, 48 h (AID 1143); details: Huh7 HCV replicon, higher = more signal, called active from +8 up or from −8 down;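 note: Huh7 hepatoma cells carrying a hepatitis C replication reporter with no stimulus; test concentration not given here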
[12] = P. aeruginosa biofilm formation inhibitors, primary screen, PAO1 strain, BacTiter-Glo luminescence, LB-PBS (AID 1144); details: 12 h, higher = more signal
[13] = CREB reporter modulators without forskolin, primary screen, cell-based, PC12, CRE-LacZ reporter, unstimulated (AID 1145); details: no forskolin, luminescence, 4.5 h, higher = more signal, called active from +8 up or from −8 down
[14] = CREB reporter modulators under forskolin, primary screen, cell-based, PC12, CRE-LacZ reporter, forskolin-stimulated (AID 1146); details: luminescence, 4.5 h, higher = more signal, called active from +8 up or from −8 down;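 note: PC12 cells with 6xCRE LacZ reporter stimulated by forskolin 10 µM; beta-galactosidase reporter signal reflecting CREB driven transcription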
[15] = molecular target: Streptavidin (Streptomyces avidinii) (UniProt P22629); experiment: streptavidin binders on small-molecule microarray, primary screen, artefact control for SMM compound annotation, biophysical, 635/667 nm fluorescence (AID 1147); details: streptavidin binding, higher = more signal;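 note: signal reflects streptavidin binding to arrayed compounds as a control protein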
[16] = small-molecule binders of probe aInhba, primary screen, biochemical, small-molecule microarray, 635/667 nm fluorescence (AID 1148); details: higher = more signal;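 note: score merges 667nm spot fluorescence with signal-to-noise for antibody binding to printed compounds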
Torsin-1A (Homo sapiens) [17] = molecular target: Torsin-1A (Homo sapiens) (UniProt O14656); experiment: torsin A binders from cell lysate, primary screen, small-molecule microarray, wild-type, 635/667 nm (AID 1149); details: COS7 hTOR1A-WT lysate, 635 nm fluorescence, higher = more signal
Torsin-1A (Homo sapiens) [18] = molecular target: Torsin-1A (Homo sapiens) (UniProt O14656); experiment: small-molecule binders of mutant TOR1A in lysate, primary screen, cell lysate, small-molecule microarray, COS7 lysate, 635/667 nm fluorescence (AID 1150); details: COS7 hTOR1A mutant lysate, 635 nm fluorescence, higher = more signal;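 note: score pools 667 nm emission and signal to noise measuring lysate protein binding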
[19] = tested on: Sonic hedgehog protein (Shh); experiment: small-molecule binders of Shh protein, primary screen, biochemical, small-molecule microarray, 635/667 nm fluorescence (AID 1151); details: small-molecule microarray binding, 635 nm fluorescence; higher = more signal;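 note: Shh protein binding to compounds spotted on small-molecule microarray slides; score combines spot fluorescence intensity with signal-to-noise across triplicate slides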

Chain of Torsin-1A (Homo sapiens) (O14656 whole entry, looked up): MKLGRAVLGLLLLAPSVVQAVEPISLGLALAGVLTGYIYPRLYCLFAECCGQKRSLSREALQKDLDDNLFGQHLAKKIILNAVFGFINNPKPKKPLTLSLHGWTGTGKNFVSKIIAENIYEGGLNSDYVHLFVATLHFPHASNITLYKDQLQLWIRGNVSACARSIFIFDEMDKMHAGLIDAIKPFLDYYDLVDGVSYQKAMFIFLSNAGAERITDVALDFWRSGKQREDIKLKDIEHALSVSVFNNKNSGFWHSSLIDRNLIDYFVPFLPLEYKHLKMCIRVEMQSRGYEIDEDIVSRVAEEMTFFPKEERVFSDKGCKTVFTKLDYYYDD
Chain of Fibroblast growth factor 2 (Homo sapiens) (P09038 whole entry, looked up): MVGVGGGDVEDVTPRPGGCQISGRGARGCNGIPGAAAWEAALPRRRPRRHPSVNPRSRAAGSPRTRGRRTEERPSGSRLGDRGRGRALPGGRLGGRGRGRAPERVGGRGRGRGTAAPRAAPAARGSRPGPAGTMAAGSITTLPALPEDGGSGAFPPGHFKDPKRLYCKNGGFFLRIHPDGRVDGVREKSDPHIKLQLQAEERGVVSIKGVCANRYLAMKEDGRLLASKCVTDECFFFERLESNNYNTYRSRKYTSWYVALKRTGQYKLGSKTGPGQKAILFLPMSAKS
Chain of Luciferin 4-monooxygenase (Photinus pyralis) (P08659 whole entry, looked up): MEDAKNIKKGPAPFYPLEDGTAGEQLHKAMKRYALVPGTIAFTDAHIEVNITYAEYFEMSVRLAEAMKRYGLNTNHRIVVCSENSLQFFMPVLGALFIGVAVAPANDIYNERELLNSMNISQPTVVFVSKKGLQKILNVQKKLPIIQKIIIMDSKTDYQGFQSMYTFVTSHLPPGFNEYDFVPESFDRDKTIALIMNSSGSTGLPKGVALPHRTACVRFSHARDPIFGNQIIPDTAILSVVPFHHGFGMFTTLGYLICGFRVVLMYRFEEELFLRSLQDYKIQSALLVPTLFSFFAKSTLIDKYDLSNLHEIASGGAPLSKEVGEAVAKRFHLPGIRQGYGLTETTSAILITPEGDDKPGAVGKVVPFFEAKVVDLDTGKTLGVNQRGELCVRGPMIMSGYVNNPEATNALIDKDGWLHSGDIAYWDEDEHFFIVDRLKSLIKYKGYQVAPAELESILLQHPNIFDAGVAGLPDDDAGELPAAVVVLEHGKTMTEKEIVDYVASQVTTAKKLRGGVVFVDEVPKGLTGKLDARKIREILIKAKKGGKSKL
Chain of Streptavidin (Streptomyces avidinii) (P22629 whole entry, looked up): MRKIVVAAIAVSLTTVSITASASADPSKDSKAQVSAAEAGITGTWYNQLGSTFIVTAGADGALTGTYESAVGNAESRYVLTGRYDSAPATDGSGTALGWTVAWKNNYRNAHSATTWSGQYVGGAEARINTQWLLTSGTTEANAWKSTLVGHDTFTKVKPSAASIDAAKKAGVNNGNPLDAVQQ
Chain of Follistatin (Homo sapiens) (P19883 whole entry, looked up): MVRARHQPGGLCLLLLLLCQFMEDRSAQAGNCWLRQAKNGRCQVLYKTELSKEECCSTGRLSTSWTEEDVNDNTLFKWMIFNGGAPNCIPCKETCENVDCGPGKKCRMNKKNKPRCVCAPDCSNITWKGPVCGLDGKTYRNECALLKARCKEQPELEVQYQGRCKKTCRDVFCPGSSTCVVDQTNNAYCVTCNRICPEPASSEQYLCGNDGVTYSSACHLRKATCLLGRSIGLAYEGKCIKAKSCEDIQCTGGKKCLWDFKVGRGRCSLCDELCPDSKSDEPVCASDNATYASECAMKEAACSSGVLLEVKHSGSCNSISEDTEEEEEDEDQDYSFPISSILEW
Chain of Focal adhesion kinase 1 (Homo sapiens) (Q05397 whole entry, looked up): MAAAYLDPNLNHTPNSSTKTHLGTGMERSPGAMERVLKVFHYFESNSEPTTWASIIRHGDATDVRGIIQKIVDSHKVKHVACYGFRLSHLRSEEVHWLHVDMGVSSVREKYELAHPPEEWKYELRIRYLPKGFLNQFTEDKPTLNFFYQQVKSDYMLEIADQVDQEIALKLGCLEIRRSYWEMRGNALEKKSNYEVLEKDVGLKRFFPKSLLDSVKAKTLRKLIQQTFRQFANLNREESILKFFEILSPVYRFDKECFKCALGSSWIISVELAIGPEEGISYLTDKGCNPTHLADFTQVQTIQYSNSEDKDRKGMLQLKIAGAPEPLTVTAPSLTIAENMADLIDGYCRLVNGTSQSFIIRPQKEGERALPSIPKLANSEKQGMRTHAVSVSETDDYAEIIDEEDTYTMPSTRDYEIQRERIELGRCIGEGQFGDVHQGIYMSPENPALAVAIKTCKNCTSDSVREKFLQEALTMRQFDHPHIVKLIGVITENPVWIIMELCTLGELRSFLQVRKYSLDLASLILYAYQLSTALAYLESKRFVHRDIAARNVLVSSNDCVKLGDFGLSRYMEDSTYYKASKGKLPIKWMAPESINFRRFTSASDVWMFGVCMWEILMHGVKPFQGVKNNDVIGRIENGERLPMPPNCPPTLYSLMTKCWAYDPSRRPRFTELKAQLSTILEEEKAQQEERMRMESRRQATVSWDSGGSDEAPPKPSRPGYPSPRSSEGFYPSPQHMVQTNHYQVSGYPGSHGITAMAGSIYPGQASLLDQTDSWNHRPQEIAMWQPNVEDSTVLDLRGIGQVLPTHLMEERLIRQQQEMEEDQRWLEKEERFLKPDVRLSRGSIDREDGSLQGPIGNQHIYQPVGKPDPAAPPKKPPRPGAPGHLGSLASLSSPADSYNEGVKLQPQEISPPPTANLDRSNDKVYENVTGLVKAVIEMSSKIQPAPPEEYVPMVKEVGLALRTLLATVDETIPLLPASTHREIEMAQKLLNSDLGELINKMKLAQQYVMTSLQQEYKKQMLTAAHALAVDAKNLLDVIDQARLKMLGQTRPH

Row | Compound | composite z-score [1] | composite z-score [2] | composite z-score [3] | composite z-score [4] | composite z-score [5] | composite z-score [6] | z-score [7] | composite z-score (Lefty1) | composite z-score [8] | z-score [9] | composite z-score [10] | z-score [11] | z-score [12] | z-score [13] | z-score [14] | composite z-score [15] | composite z-score [16] | composite z-score (Torsin-1A (Homo sapiens) [17]) | composite z-score (Torsin-1A (Homo sapiens) [18]) | composite z-score [19]
1 | Cc1ccc(S[C@]2(C(=O)NCCN3CCOCC3)CC(=O)N(Cc3ccccc3Cl)[C@@H]2c2ccc(CO)cc2)cc1 | 1.69 | -0.516 | 0.155 | -1.85 | 0.157 | -0.536 | -0.63 | -0.188 | 0.193 | 1.58 (inactive) | -0.0036 | -2.93 (inactive) | -1.98 (inactive) | 0.441 (inactive) | 1.1 (inactive) | -0.625 | -0.255 | -2.16 | 0.269 | -0.143
2 | NCCCCCNC(=O)[C@@H]1C[C@@H]2C(=O)NCC(=O)N2[C@@H]1c1ccc(O)cc1 | 2.18 | 1.19 | 0.0992 | 0.948 | 1.51 | 1.79 | 1.41 | 1.76 | 0.891 | -1.11 (inactive) | 0.892 | 0.104 (inactive) | -0.735 (inactive) | 0.557 (inactive) | 0.467 (inactive) | 1.2 | -0.0963 | 1.06 | 0.682 | 2.06
3 | COc1ccc(C(O)C2C=CC3C(=O)N(C)C(=O)C3N2N2CCCCC2)c2ccccc12 (stereo not given) | 1.4 | 1.26 | 0.921 | 1 | 0.829 | -0.372 | -0.364 | 0.174 | 1.27 | -0.129 (inactive) | 0.533 | 0.221 (inactive) | 0.28 (inactive) | 1.39 (inactive) | 0.426 (inactive) | 1.25 | 0.111 | 0.466 | 0.66 | -0.474
4 | CN(C)CCCC[C@@H]1NC(=O)[C@H]2C[C@@H](C(=O)NCCCCCNC(=O)CS)[C@@H](c3cccc(OCCO)c3)N2C1=O | 1.32 | 0.866 | 0.688 | 0.44 | 1.41 | 1.69 | 0.446 | 1 | -0.0708 | -0.804 (inactive) | 0.12 | 0.358 (inactive) | -0.358 (inactive) | -0.114 (inactive) | 0.547 (inactive) | 0.182 | -0.128 | 0.537 | 0.749 | 1.72
5 | CCOC(=O)C[C@H]1[C@H](OC(=O)Cc2ccc3c(c2)OCO3)[C@@H](NC(=O)c2ccc3ccccc3c2)c2cc(OCCCO)ccc2N1C(=O)c1ccccc1 | 0.638 | 0.878 | 0.675 | 0.823 | 0.375 | 0.111 | 1.84 | 0.593 | 0.271 | -1.05 (inactive) | 0.0819 | -0.23 (inactive) | -0.784 (inactive) | 4.07 (inactive) | 0.005 (inactive) | 0.397 | 0.0184 | 0.0289 | 0.458 | 0.601
6 | COc1ccc(C(O)C2C=CC3C(=O)NC(=O)C3N2Nc2ccccn2)c2ccccc12 (stereo not given) | 0.516 | -0.609 | -0.106 | 0.0992 | 0.488 | 0.524 | -1.15 | -0.0665 | 0.788 | -1.46 (inactive) | 0.0373 | 1.04 (inactive) | -0.507 (inactive) | -0.133 (inactive) | 0.214 (inactive) | -0.0105 | -0.0791 | 0.239 | -0.274 | 0.448
7 | CC(C)C(=C=CC[C@@H](O)c1ccccc1OCCO)CCO | 2.31 | 0.43 | 0.306 | 0.442 | 0.71 | 0.853 | 0.991 | 0.352 | 0.201 | -1.91 (inactive) | -0.0322 | -3.75 (inactive) | 0.0933 (inactive) | 5.12 (inactive) | -0.366 (inactive) | 0.666 | -0.016 | -0.502 | -0.455 | 0.575
8 | CN1C(=O)C2C=CC(C(O)c3cc(C(F)(F)F)cc(C(F)(F)F)c3)N(N3CCCCC3)C2C1=O (stereo not given) | 1.13 | 1.03 | 0.428 | 0.62 | -0.165 | -0.397 | -0.0918 | -0.4 | 0.615 | -1.48 (inactive) | 0.209 | 0.401 (inactive) | -0.15 (inactive) | 0.44 (inactive) | -0.411 (inactive) | -0.0121 | 0.0047 | -0.083 | 0.502 | 0.035
9 | COc1ccc(C(=O)O[C@H]2CC[C@]3(C)C4=C(CCC3C2(C)C)[C@]2(C)CC[C@H]([C@H](C)CCCC(C)C)[C@@]2(C)CC4)cc1 (stereo not given in full) | 0.541 | 0.607 | -0.0307 | 0.206 | 0.625 | 0.483 | 1.41 | 0.493 | 0.103 | -0.384 (inactive) | 0.314 | -1.02 (inactive) | -1.6 (inactive) | 0.131 (inactive) | -0.634 (inactive) | 0.25 | -0.103 | 0.344 | 0.609 | 1
10 | Cc1ccc(S[C@]2(C(=O)NCC(F)(F)F)CC(=O)N(C(C)C)[C@@H]2c2ccc(CO)cc2I)cc1 | -1.45 | -0.68 | -0.188 | -1.11 | -0.366 | 0.0888 | 0.758 | -1.13 | -0.86 | -1.01 (inactive) | 0.0446 | -1.53 (inactive) | 0.111 (inactive) | 0.118 (inactive) | 0.725 (inactive) | -0.563 | -0.128 | -0.846 | -0.474 | -0.594
